According to PubChem BioAssay (NCI):
This is part of a sample that, as a whole, favours compounds with a hit. Of some 79,000 tested, about 15% had one in any assay. Rule as the data show it: active = growth inhibition above about 70%; inactive = the rest.

Legend:
[1] = NCI Yeast Anticancer Drug Screen. Data for the rad50 strain (AID 155);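 also: 0% = growth of vehicle-only cultures of the same strain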; settings: S. cerevisiae rad50 strain growth inhibition; at 50.0 µM; active compounds read high
In short: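 Compounds were tested on a yeast strain with an engineered DNA damage repair alteration; the reported value is growth inhibition normalised to vehicle treatment.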

[2] = NCI Yeast Anticancer Drug Screen. Data for the mec2-1 strain (AID 157); settings: S. cerevisiae mec2-1 strain, at 50.0 µM, active compounds read high
In short: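 Compounds were applied to mec2-1 yeast cells. Their growth was then compared with that of vehicle-treated cultures to give growth inhibition.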

[3] = NCI Yeast Anticancer Drug Screen. Data for the sgs1 mgt1 strain (AID 161);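 also: 0% = growth of cultures given vehicle only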; settings: S. cerevisiae sgs1 mgt1 strain, at 50.0 µM, active compounds read high
In short: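 Growth of a repair-deficient yeast mutant was monitored after compound treatment and expressed as inhibition relative to vehicle-treated cultures.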

[4] = NCI Yeast Anticancer Drug Screen. Data for the cln2 rad14 strain (AID 165);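 also: 0% = growth equal to vehicle treated cultures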; settings: S. cerevisiae cln2 rad14 strain, at 50.0 µM, active compounds read high
In short: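 Strain: cln2 rad14 yeast, altered in cell cycle control and DNA damage repair. Read-out: growth inhibition vs vehicle.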

[5] = NCI Yeast Anticancer Drug Screen. Data for the bub3 strain (AID 167); settings: S. cerevisiae bub3 mutant strain, at 50.0 µM, active compounds read high
In short: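 Growth of a checkpoint-deficient yeast mutant is measured after compound exposure. Values represent inhibition relative to vehicle.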

[6] = NCI Yeast Anticancer Drug Screen. Data for the mlh1 rad18 strain (AID 175); settings: S. cerevisiae mlh1 rad18 strain growth inhibition; at 50.0 µM; active compounds read high
In short: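 A repair-deficient yeast strain is exposed to test compound, and growth is scored relative to vehicle-treated controls.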

Measured: growth inhibition

COc1ccc2c(c1)C1(C)CCCC(C)(CN=C=O)C1CC2 (stereo not drawn)
inactive: [1] 3.55% | [2] 14.4% | [3] -4.75% | [4] 4.8% | [5] -11.9% | [6] -1.95%

CCN(CC)c1ccc(/C=C(\C)c2nc3ccc(Cl)cc3[nH]2)cc1
inactive: [1] -5.35% | [2] 6.6% | [3] 4.5% | [4] 7% | [5] -5.95% | [6] -4.75%

c1ccc(C2=NC(c3ccccc3)(c3ccccc3)N=C2c2ccccc2)cc1
inactive: [1] 2.75% | [2] 10.7% | [3] -11.2% | [4] -10.1% | [5] -8.55% | [6] 2.5%

C=C1C(=O)O[C@H]2[C@H]1[C@@H](OC(=O)C=C(C)C)CC1=C[C@@H](C[C@@]3(C)O[C@@H]23)OC1=O
inactive: [1] -7.45% | [2] -7.55% | [3] 7.4% | [4] 9.85% | [5] -2.6% | [6] 7.85%

CCOC(=O)CSc1nc(N)c2c(-c3ccccc3)c3c(nc2n1)CCCC3
inactive: [1] -23.1% | [2] 11.1% | [3] 10.8% | [4] 33.1% | [5] 21.7% | [6] 17.7%

O=C(CCSc1ncnc2nc[nH]c12)c1ccccc1
inactive: [1] -24.8% | [2] 20.4% | [3] -3.05% | [4] -36.2% | [5] 4.3% | [6] 12.1%

CN=NNc1ccc(C(=O)NC(C)C)cc1
inactive: [1] -3.65% | [2] -2% | [3] -8.2% | [4] -1.15% | [5] -13.7% | [6] -14.7%

NC1=NC=N/C(=N\c2ccccn2)C1N (stereo not drawn)
inactive: [1] -13.3% | [2] -9.95% | [3] -5.4% | [4] -32.2% | [5] -11.2% | [6] -8.6%

Cn1cnc(N)c1S(N)(=O)=O
inactive: [1] -11.8% | [2] 2.45% | [3] 9.7% | [4] -6% | [5] -6.3% | [6] 26.1%

CCCC(=O)CC(C)C(=O)C(=O)NC12CC3CC(CC(C3)C1)C2 (stereo not drawn)
inactive: [1] 14.6% | [2] 8.35% | [3] 13.4% | [4] 20.2% | [5] 4.4% | [6] 30.3%

CC(C)(C)CC(C)(O)C(=O)O (stereo not drawn)
inactive: [1] 6.9% | [2] -18.9% | [3] -15.8% | [4] -1.45% | [5] -13.5% | [6] -3.55%

O=C1NCCCCCC1S(=O)c1ccccc1 (stereo not drawn)
inactive: [1] -7.8% | [2] -10.2% | [3] -8.5% | [4] 28.6% | [5] -11.8% | [6] -11.8%

COC(=O)CCCC(Sc1ccccc1)C(=O)OC (stereo not drawn)
inactive: [1] 3.7% | [2] 0.6% | [3] 15.7% | [4] -7.4% | [5] 7.85% | [6] 6.75%

CCOC(=O)C(=CNC(=S)Nc1cc(C)ccc1C)C(=O)OCC
inactive: [1] -12.8% | [2] -38.5% | [3] -14.1% | [4] -19.1% | [5] -16.7% | [6] -1.85%

CCOC(=O)C1CN(C2CCCCC2)CCC1=O (stereo not drawn)
inactive: [1] -2.45% | [2] -26.6% | [3] 4.85% | [4] -37% | [5] 1.4% | [6] -24.4%

CCC1CC2CCC(c3cc4c(cc3OC)N(C)C3C(O)(C(=O)OC)C(OC(C)=O)C5(CC)C=CCN6CCC43C65)c3[nH]c4ccccc4c3CCN(C1)C2 (stereo not drawn)
inactive: [1] 2.65% | [2] 6.65% | [3] 12.4% | [4] -1% | [5] -3.35% | [6] 18.9%

Cc1ccc(S(=O)(=O)NCCC(Cl)(Cl)Cl)cc1
inactive: [1] 21.6% | [2] 6.8% | [3] 1.05% | [4] 1.2% | [5] 38% | [6] 27.7%

Oc1c(CN2CCOCC2)cc(CN2CCOCC2)cc1CN1CCOCC1
inactive: [1] 7.7% | [2] 0.5% | [3] -5.4% | [4] 2.2% | [5] 6.6% | [6] 6.55%

Cc1nc(N)c2c(n1)C(Cc1ccccc1)N(C(=O)c1ccccc1)C2 (stereo not drawn)
inactive: [1] -5.6% | [2] -4.3% | [3] -24.1% | [4] -24.4% | [5] 6.55% | [6] -17.4%

COc1ccc(-c2cc(=O)cc(C(N)=O)o2)cc1
inactive: [1] -1.1% | [2] -1% | [3] 4.6% | [4] -13.8% | [5] 11.2% | [6] 17.2%

N#C/C(=N/Nc1nc[nH]c1C(N)=O)C(=O)Nc1ccccc1
inactive: [1] 8.6% | [2] 20.9% | [3] 16.6% | [4] -0.1% | [5] -0.6% | [6] 26.1%

CC(O)(C#Cc1ccccc1)c1nc2ccccc2s1 (stereo not drawn)
inactive: [1] 1.2% | [2] -5% | [3] -4.95% | [4] -7.65% | [5] 17.2% | [6] 4.35%

CCOC(=O)C12CCCCC1=CC1(CC2)SCCS1 (stereo not drawn)
inactive: [1] -0.45% | [2] -9.95% | [3] -30.5% | [4] -1.35% | [5] 4.55% | [6] -15.6%

Cn1nnc2c1C(=O)c1ccccc1C2=O
inactive: [1] 0.6% | [2] -14% | [3] 29.4% | [4] -50.3% | [5] -8.5% | [6] -0.7%

COc1ccc(C(=Nc2ccc(C)cc2)c2ccccc2)cc1
inactive: [1] -2.1% | [2] 7.2% | [3] -6.05% | [4] -43.6% | [5] -9.1% | [6] -15.6%

CCCCN(CCCC)C(=O)C(=O)C(C#N)c1ccc(C)cc1 (stereo not drawn)
inactive: [1] -7% | [2] -0.8% | [3] 6.15% | [4] 17.6% | [5] 20.7% | [6] -9.3%

CN(C)Cc1ccc(O)c(CN(C)C)n1
inactive: [1] -21.1% | [2] -19.1% | [3] -14.8% | [4] -3.65% | [5] -49.8% | [6] -19.2%

ClC12CCC(Cl)(CC1)CC2
inactive: [1] 10.5% | [2] 0.65% | [3] -3.95% | [4] -50.6% | [5] -10.7% | [6] -7.95%

O=C1CCC(=O)N2CCCCN12
inactive: [1] -4.7% | [2] -12.4% | [3] 11% | [4] 18.6% | [5] 22.5% | [6] 13.1%

CCOC(=O)C1SC(=Nc2ccc(C)c(C)c2)N=C1C (stereo not drawn)
inactive: [1] -20.2% | [2] -7.4% | [3] -22.4% | [4] 19.7% | [5] 4.85% | [6] 7.15%

CC1/C(=N/O)CC(c2ccccc2)N(N=O)C1c1ccccc1 (stereo not drawn)
inactive: [1] 62.8% | [2] 46.2% | [3] 57.5% | [4] 18.8% | [5] 13.6% | [6] 46%

Cc1nn(C(=O)c2ccc(Cl)cc2)c2c1C(c1ccccc1[N+](=O)[O-])SC(N)=N2 (stereo not drawn)
inactive: [1] -9.6% | [2] -1.5% | [3] 7.05% | [4] 33% | [5] 27.6% | [6] -9.05%

O=C1CC(c2ccccc2)NCN1 (stereo not drawn)
inactive: [1] 3.95% | [2] 1% | [3] 7.1% | [4] 2.2% | [5] -2.4% | [6] 8.3%

CN(C)c1ccccc1C(=O)N/N=C/c1ccc(F)cc1
inactive: [1] -4.7% | [2] -31.3% | [3] -6.55% | [4] -13.8% | [5] -14.9% | [6] -6%

O=C(O)Cc1n[nH]c(=O)c2ccccc12
inactive: [1] -21.1% | [2] -5.2% | [3] -0.45% | [4] -2.75% | [5] -25.9% | [6] -7.7%

CC1CCCCC1(O)C(C(=O)O)c1ccccc1 (stereo not drawn)
inactive: [1] -8.1% | [2] -9.85% | [3] 0.3% | [4] -1.95% | [5] -22% | [6] -29.6%

CCC(=C(C#N)C#N)c1cc(OC)c(OC)c(OC)c1
inactive: [1] -43% | [2] -31.8% | [3] -24.2% | [4] -16.2% | [5] -26.5% | [6] -13.8%

CC1=CC(=C2C=CC(=O)C=C2)C=C(C)N1C
inactive: [1] 5.6% | [2] -5.55% | [3] -8.05% | [4] -4.5% | [5] 2.4% | [6] -3.65%
